This passage reports sensor-assay potency score (higher = more potent) results from the OligoGym collection.
Note: reference of the scale not given here.

In the first assay the target is CYSLTR1. Description: pooled miR-30 sensor sort-seq; sequence = guide strand. To be noted: shRNA.
For TTTCTGAATGTAGACAGCCTTT, the sensor-assay potency score (higher = more potent) is -1.15.
The same measure, in the same setting: in the case of TTGACATACAAAGCATAGGTGC it was -0.753; in that of TTTTAGTTTGATTGTCTTGTGG, -0.438.
Sequence ATACCTACACACACAAACCTGG showed a sensor-assay potency score (higher = more potent) of -0.207.
Sequence TAGAGGTTGACATACAAAGCAT returned a sensor-assay potency score (higher = more potent) of -0.639.
Same read-out and setting: in the case of TAGAAATGGAGAACTGGTCAAA it was -0.616; in that of TTTAGTTTGATTGTCTTGTGGG, 0.715.
The same measure, in the same setting: in the case of TTTGTGAACATAATAGACCACA it was -0.314.
Still for that read-out and setting: the result for TAAATTAATCATGTATACTTGG reads -0.15; that for TTAGTTTGATTGTCTTGTGGGG, 0.0611.
Regarding TGACACATAATGCAAGACCAAA, the sensor-assay potency score (higher = more potent) was -1.62.

The next assay concerns the target CYTH1. The description is as above. To be noted: shRNA.
In turn, TAGGAAACACTTGAGAACCAGG returned a sensor-assay potency score (higher = more potent) of -0.778.
On the same count and under the same terms, in the case of AACTTGGTCTTTATTGTCGGGG it was -0.623; in that of TGCACTGACAATATCGCTGGGC, 0.0607.
TATTGCACTGACAATATCGCTG showed a sensor-assay potency score (higher = more potent) of -0.0444.
On the same count and under the same terms, the result for TTCTGCTATCTCATCCTTCAGC reads -0.329; that for TTTCATTAGCTACTTCTGCTAT, -0.232.
